Experimental data: PubChem BioAssay AID652104 (National Center for Advancing Translational Sciences (NCATS), 2013)
The campaign covered roughly 410,000 compounds. About 7,200 (1.8%) were called active. Another 7% or so got no clear call; they are omitted. Calls follow the shape of the dose curve; as a rule, active = well fitted activation curve with a large enough effect; inconclusive = small, poorly fitted or top-dose-only effect, or another doubt; inactive = no such curve, though single readings can be large or run the other way. What follows is part of a selection rich in actives, with near analogues and random picks from the rest. Entries that show only a call come without a potency.

Assay: qHTS of TDP-43 Inhibitors; also: nearly all actives have a fitted effect of over 50% in size
Conditions: TDP-43 expressing yeast growth rescue, BacTiter-Glo, 24 h; series mostly up to 46.1 µM
In short: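 Luminescence from BacTiter-Glo reports growth of TDP-43-expressing yeast after 24 hr at 30 deg C with compound. Cells were raffinose-pregrown to mid-log, then seeded in galactose medium at OD600=0.02.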
Potency is read from the fitted curve at half-maximal effect.

| SMILES | Potency |
| --- | --- |
| COc1cc(C(=O)Nc2ccc(-n3c(C)nc4ccccc4c3=O)cc2)cc(OC)c1OC | inactive |
| O=C(COC(=O)c1cccc(Cl)c1)NC1CCCCCCC1 | 22.4 µM (active) |
| CCCCCc1ccc(-c2ccc(OCC)cc2)nc1 | 12.6 µM (active) |
| Fc1ccc(-n2ncc3c(Nc4ccc(Oc5ccccc5)cc4)ncnc32)cc1 | inactive |
| N/C(Cc1ccc([N+](=O)[O-])cc1)=N\OC(=O)C1CCCCC1 | 20 µM (active) |
| O=C(CSc1ccc(-c2ccc(F)cc2)nn1)Nc1ccc2c(c1)OCCO2 | inactive |
| Cc1ccc(NC(=O)Cc2ccc(NC(=O)N3CCCCc4ccccc43)cc2)cc1 | inactive |
| CCOc1ccccc1NC(=O)CN1CCCN(Cc2cccc(Cl)c2)S1(=O)=O | inactive |
| Cc1cccc(N2CCN(C(=O)c3ccc(Nc4nc5ccccc5n5nnnc45)cc3)CC2)c1C | inactive |
| Fc1ccc(-c2nn(-c3ccccc3Cl)c3c2cnc2ccccc23)cc1 | inactive |
| COc1ccc(Cl)cc1NC(=O)c1oc(C)nc1C | inactive |
| O=C(c1ccc(N2CCOCC2)c([N+](=O)[O-])c1)N1CCN(c2ccccc2F)CC1 | 14.1 µM (active) |
| O=C(Oc1ccc(C(=S)N2CCOCC2)cc1)c1ccc(F)cc1 | 7.08 µM (active) |
| COc1cccc(N2CCN(S(=O)(=O)c3cc(Br)cc4c3N(C(=O)C3CC3)CC4)CC2)c1 | inactive |
| COc1ccc2oc(-c3ccc(C)c(NC(=O)c4sc5ccccc5c4Cl)c3)nc2c1 | inactive |
| COc1ccccc1C(=O)Nc1cccc(C(=O)N2CCOCC2)c1 | inactive |
| CCOC(=O)C1CCCN(C(=O)c2ccc(-n3ccc4ccccc43)s2)C1 (stereo not drawn) | inactive |
| COc1ccc(C(O)c2nc(-c3ccc4c(c3)OCO4)cs2)cc1 (stereo not drawn) | 14.1 µM (active) |
| CCc1nccn1S(=O)(=O)c1cc(Br)ccc1Br | inactive |
| O=C(Nc1cc(C(F)(F)F)ccc1Cl)c1nc2ccccc2nc1N1CCCCC1 | inactive |
| COc1ccccc1N1CCN(Cc2ccc(OC)c3ccccc23)CC1 | inactive |
| COc1ccc(-n2nnnc2CNC(=O)c2ccc3ccccc3c2)cc1 | 20 µM (active) |
| O=C(NCc1ccc(Cl)cc1)C1CCN(S(=O)(=O)c2cccs2)CC1 | inactive |
| COc1ccc(CCN2C(=O)c3oc4cc(C)cc(C)c4c(=O)c3C2c2ccccc2F)cc1OC (stereo not drawn) | inactive |
| COc1cccc(CNC(=O)C2CCN(S(=O)(=O)c3ccc4c(ccn4C)c3)CC2)c1 | inactive |
| CCOc1ccc(C2=CC(c3ccccc3)n3ncnc3N2)cc1 (stereo not drawn) | 17.8 µM (active) |
| CCOc1ccc(C2CC(=O)c3c([nH]c(C(=O)OCc4ccccc4)c3C)C2)cc1 (stereo not drawn) | inactive |
| O=C(Oc1ccc(F)cc1)N1CCOCC1 | inactive |
